An excerpt weighted towards active compounds, which were near 3.5% of everything screened.
HSP90 refold inh – blocks HSP90-mediated luciferase refolding in reticulocyte lysate; Rabbit reticulocyte lysate, luciferase refolding luminescence, 3 h; inhibition, % at 5.6 µM; 290,000 compounds, 0.91% hits;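 active = inhibition above the screen-wide mean plus 3 SD, computed separately per campaign, cut at about 16% in these data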;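 note: inhibitors lower the luminescence because luciferase stays unfolded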
C8 TRAIL sens – sensitizes caspase-8 expressing cells to TRAIL; NB7+C8 cells + TRAIL, ATPlite viability luminescence; 360,000 compounds, 1% hits; inhibition (viability loss, TRAIL sensitization), % at 10 µM;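 active = compounds causing at least 50% loss of cell viability in the single-dose screen, relative to plate controls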
TWEAK Fn14 block – inhibitors of TWEAK-Fn14 interaction signaling | TWEAK-stimulated Fn14 reporter cells, luciferase luminescence, 8 h | 360,000 compounds, 2% hits | inhibition, % at 10 µM; in the data active = inhibition above about 50%
TROY NFkB inh – blocks TROY-dependent signaling in reporter cells | inhibition, % at 10 µM | 360,000 compounds, 0.98% hits | Q293 LMP1-TROYcd NF-kB luciferase reporter, 4 h;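 active = compounds whose plate-normalised and pattern-corrected inhibition of the luciferase reporter signal at the single screening dose is 50% or more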
PPC-1+TRAIL kill – kills PPC-1 cancer cells in the presence of TRAIL. PPC-1 cells + TRAIL, ATPLite viability luminescence. cell killing (% activity), % at 4 µM or 5 µM. 220,000 compounds, 0.41% hits;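 active = cell killing above 50% in the first pass at 4 µM, then a duplicate retest at 5 µM averaging 50% or more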
Platelet DG rel – platelet dense granule release activity. inhibition, %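 (compounds screened at 7.5 µM in platelet-rich plasma)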. 300,000 compounds, 0.22% hits. human platelet-rich plasma, SFLLRN dense granule ATP release, luminescence;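 active = mean replicate score, as percent of positive control, at or above 50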
Each line names hits and unclear results; the compound was inactive in the other large screens; ! = not active in a repeat.

Nc1c(NC(=O)CC[n+]2ccccc2)cccc1[N+](=O)[O-]	TWEAK Fn14 block 52
CCC(=O)OCCn1c(=O)c2cc3c(=O)n(CCOC(=O)CC)c(=O)c3cc2c1=O	none (no result: Platelet DG rel)
NS(=O)(=O)c1ccc(CCNC(=O)CSc2ccc(Cl)cc2Cl)cc1	none
C[n+]1c2n(c3ccccc31)N=C(c1cc(C(C)(C)C)c(O)c(C(C)(C)C)c1)CS2	TWEAK Fn14 block 88.4, TROY NFkB inh 56.9
CN1CN=C(NS(=O)(=O)c2ccc([N+](=O)[O-])cc2)NC1	TWEAK Fn14 block 55 (no result: PPC-1+TRAIL kill)
CCCCCCc1cc2cc(-c3nnc(-c4ccccc4OC)o3)c(=O)oc2cc1O	none
CCN(C(=O)COC(=O)c1ccc([N+](=O)[O-])o1)c1cccc2ccccc12	none (no result: HSP90 refold inh, PPC-1+TRAIL kill, Platelet DG rel)
O=C(Nc1ccc(NC(=O)c2cccc([N+](=O)[O-])c2)cc1)c1cccc([N+](=O)[O-])c1	none (no result: PPC-1+TRAIL kill)
COc1ccc(/C=C2\CCC/C(=C\C=N\N(C)C)C2=O)cc1	none
CC(=O)Nc1ccc(C(=O)OCc2ccc(Cl)c(Cl)c2)cc1	TWEAK Fn14 block 93.9, TROY NFkB inh 86.3
CC(C)c1ccc(-c2csc3ncnc(N4CCN(C)CC4)c23)cc1	TWEAK Fn14 block 51.0 (no result: PPC-1+TRAIL kill)
O=C(Nc1ccc2c(c1)OCCO2)C(c1cc2ccccc2o1)N1CCN(c2ccc(C(F)(F)F)cn2)CC1 (stereo not given)	TWEAK Fn14 block 88, TROY NFkB inh 86 (no result: HSP90 refold inh, PPC-1+TRAIL kill, Platelet DG rel)
Cc1ccc(-n2c(O)c(/C=C3/C(c4ccccc4)=Nc4ccccc43)c(=O)[nH]c2=O)cc1	TWEAK Fn14 block 71
CC1=C(C(=O)N2CCOCC2)CC(CC(=O)NCCCCc2ccccc2)C(=O)N1CCCN1CCCC1=O (stereo not given)	none (no result: HSP90 refold inh, PPC-1+TRAIL kill, Platelet DG rel)
O=C(/C=C/Sc1ccc(C(F)(F)F)cn1)c1ccccc1	TWEAK Fn14 block 60
COc1cccc(NC(=O)N2CCN(c3nc(-c4cccc(OC)c4)cs3)CC2)c1	TWEAK Fn14 block 67
O=[N+]([O-])c1cccc2nc3ccccc3c(NCCCn3ccnc3[N+](=O)[O-])c12	none (no result: HSP90 refold inh, PPC-1+TRAIL kill, Platelet DG rel)
CC(NC(=O)c1cnccn1)c1ccc(S(N)(=O)=O)cc1 (stereo not given)	none
CCOC(=O)[C@]12CCC=C1N(Cc1cccc3ccccc13)C(=O)[C@H](CC(=O)NCc1ccc(OC)c(OC)c1)C2	TWEAK Fn14 block 60.5 (no result: HSP90 refold inh, PPC-1+TRAIL kill, Platelet DG rel)
CC(O)CNCCCCOc1ccc(OCc2ccccc2)cc1 (stereo not given)	none
COC(=O)N1C(=O)[C@@](c2ccccc2)(C2CCCC2)N1C(=O)OC	TWEAK Fn14 block 71.0 (no result: PPC-1+TRAIL kill)
O=C(O)c1ccc(N=C2NC(=O)C(CO)(CO)S2)cc1	none (no result: PPC-1+TRAIL kill)
CSc1ccccc1NC(=O)CN1CC(C)OC(C)C1 (stereo not given)	none
CCOC(=O)C1=C(C)NC(=O)NC1c1ccc(-c2ccccc2F)o1 (stereo not given)	TROY NFkB inh 54
COc1ccc(C=NNC(=S)Nc2ccc(F)cc2)cc1OC	TROY NFkB inh 77.8 (no result: HSP90 refold inh, PPC-1+TRAIL kill, Platelet DG rel)
CCN(CCn1cccn1)Cc1cn[nH]c1-c1ccc(-c2ccccc2)cc1	none
COC(=O)c1sccc1NC(=O)c1cc(-c2ccc(C)cc2)nc2ccccc12	TWEAK Fn14 block 98.3
O=C(Nc1ccccc1-c1ccccc1NC(=O)c1ccco1)c1ccco1	TWEAK Fn14 block 66 (no result: TROY NFkB inh)
COC(=O)c1sccc1NC(=O)c1cc(-c2cc(C)ccc2C)nc2ccccc12	none
Cc1nc([N+](=O)[O-])c(Br)n1Cc1ccccc1	none
N#Cc1c(SCc2nc3ccccc3[nH]2)nc2c(c1C(F)(F)F)CCC2	none (no result: C8 TRAIL sens, TWEAK Fn14 block, TROY NFkB inh, PPC-1+TRAIL kill, Platelet DG rel)
CN1CCN(c2ccccc2NC(=O)c2ccc([N+](=O)[O-])o2)CC1	C8 TRAIL sens 60 (no result: PPC-1+TRAIL kill)
CN(C)S(=O)(=O)c1ccc(NC(=O)CSc2ncnc3ccccc23)cc1	none
Cc1cccc(N=Nc2ccc(O)c3ncccc23)c1	TWEAK Fn14 block 90.1
Cc1ccc(C)c(N=Nc2ccc(O)c3ncccc23)c1	TWEAK Fn14 block 81.4, TROY NFkB inh 77.9
CC(=O)c1c(C)[nH]c(C(=O)OCC(=O)N2CCc3ccccc3C2)c1C	none (no result: HSP90 refold inh, PPC-1+TRAIL kill, Platelet DG rel)
O=C(Nc1ccc2c(c1)OCCO2)c1cc2sccc2n1Cc1ccc(F)cc1	none
CCCC(=O)Nc1ccc(-c2csc(N/N=C\c3ccncc3)n2)cc1	C8 TRAIL sens 71
CC(C)c1nc2sc3c(SCCN(C)C)ncnc3c2c2c1CCC2	none (no result: HSP90 refold inh, PPC-1+TRAIL kill, Platelet DG rel)
C(=N\NC1=Nc2cccc3cccc1c23)/c1ccccc1	C8 TRAIL sens 50
COc1ccc(CCNc2ncnc3c2oc2ccccc23)cc1OC	TWEAK Fn14 block 90.9, TROY NFkB inh 57.3
CN(C)c1ccc(C=c2c3ccccc3n3c2c2c([n+]3C)CCCC2)cc1	TWEAK Fn14 block 63.5 (no result: HSP90 refold inh, PPC-1+TRAIL kill, Platelet DG rel)
